This passage reports z-score results from PubChem BioAssay.

Experiment [1] is described as follows: A549 cell viability effects, profiling panel, calcein-AM fluorescence, 48 h, basal (AID 1162). To be noted: higher = more signal.
Experiment [2] can be described thus: adipocyte viability effects, profiling panel, cell-based, 3T3-L1 adipocytes, calcein-AM fluorescence, 48 h, basal (AID 1163). To be noted: 3T3-L1 adipocytes viability, higher = more signal.
The nature of experiment [3]: HepG2 cell viability effects, profiling panel, calcein-AM fluorescence, 48 h, basal (AID 1164). To be noted: higher = more signal.
A short description of experiment [4]: MM1S cell viability effects, profiling panel, calcein-AM fluorescence, 48 h, basal (AID 1165).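 Also: viability of MM1S multiple myeloma cells under basal unstimulated conditions.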 To be noted: higher = more signal.
Experiment [5] in a line: basal RPMI8226 viability, no added stimulus, profiling panel, cell-based, calcein-AM fluorescence, 48 h, PK04 Diversity Set (AID 1166).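 Also: cells grown under basal conditions without added stimulus.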 To be noted: RPMI8226 myeloma viability, higher = more signal.
Experiment [6] is described as follows: basal HepG2 mitochondrial membrane potential changes, profiling panel, cell-based, JC-1 fluorescence, 24 h, 100 nL compound (AID 1167). To be noted: higher = more signal.
Experiment [7] in a line: basal 3T3-L1 adipocyte mitochondrial potential changes, profiling panel, cell-based, JC-1 fluorescence, 3T3-L1 adipocytes, 24 h, 100 nL compound (AID 1168). To be noted: JC-1 mitochondrial fluorescence, higher = more signal, called active from +8 up or from −8 down.
Experiment [8] can be described thus: basal RPMI8226 mitochondrial membrane potential changes, profiling panel, cell-based, JC-1 fluorescence, 24 h, 100 nL compound (AID 1169). To be noted: RPMI8226 myeloma, JC-1 mitochondrial potential fluorescence, higher = more signal.
A short description of experiment [9]: basal MM1S mitochondrial membrane potential changes, profiling panel, cell-based, JC-1 fluorescence, 24 h, 100 nL compound (AID 1170). To be noted: higher = more signal.
Experiment [10] is described as follows: A549 lung cancer cell viability effects, profiling panel, resazurin fluorescence, 24 h, PK04 Diversity Set (AID 1171). To be noted: higher = more signal, called active from +8 up or from −8 down. Background: The colour change of resazurin is a common sign of viable cells or microbes.

Each structure is given as a SMILES string. Activity calls are given as the source filed them.
Also: test concentration not given here.

Regarding `C=CCNC(=O)[C@H]1[C@@H]2C(=O)O[C@@H](c3ccccc3)[C@@H](c3ccccc3)N2[C@@H](c2ccc(OCCO)cc2)[C@]12C(=O)Nc1ccc(C#Cc3ccc(OC)cc3)cc12`, the z-score in [1] is -1.09; in experiment [2], 2.01; in experiment [3], -0.845; in experiment [4] it was -0.291; in [5], -2.14; in [6] it was -1.38. In addition, the z-score in experiment [7] is 3.11 (inactive); in experiment [8], -1.22; in experiment [9] it was -0.867; in experiment [10] it was -1.04 (inactive).
For the compound `CCOC(=O)C=C1C[C@@H](c2cccc([N+](=O)[O-])c2)O[C@@H](c2cccc([N+](=O)[O-])c2)O1`, the z-score was -0.865 in experiment [1]; -0.477 in experiment [2]; 0.177 in experiment [3]; -0.71 in [4]; -0.588 in experiment [5]; 3.97 in experiment [6]. Besides, the z-score is 0.94 (inactive) in [7], 0.779 in experiment [8], -0.351 in experiment [9] and 1.44 (inactive) in [10].
For the compound `C=C(C(=O)CC[C@@H](OC(=O)c1cccnc1)c1cccc(OCCO)c1)C(C)C`, the z-score was 0.281 in experiment [1]; 0.568 in experiment [2]; 1.19 in experiment [3]; -1.27 in [4]; -0.855 in experiment [5]; -0.0539 in [6]. Further, the z-score was -0.227 (inactive) in experiment [7], -0.706 in experiment [8], -0.928 in experiment [9] and 0.508 (inactive) in experiment [10].
As for `COc1ccc(C(O)C2C=CC3C(=O)N(C)C(=O)C3N2Nc2ccccc2)cc1` (stereo not given), the z-score in experiment [1] was -1.12; in experiment [2], -0.221; in [3] it was -0.393; in [4] it was 0.291; in [5] it was -0.301; in experiment [6] it was -1.27. The z-score in experiment [7] is -0.0635 (inactive); in experiment [8], -0.176; in experiment [9], -0.153; in experiment [10] it was -1.27 (inactive).
With `CCCCCN1CC=CC23O[C@@H]4/C=C\CCCOC(=O)C4[C@H]2C(=O)N(CCCCCO)[C@@H]3C1=O` (stereo not given in full), the z-score is 0.386 in experiment [1]; 1.96 in experiment [2]; -0.216 in experiment [3]; 0.281 in experiment [4]; 1.13 in experiment [5]; -0.116 in experiment [6]. Besides, the z-score was 1.24 (inactive) in [7], -0.21 in experiment [8], -0.235 in [9] and 0.844 (inactive) in [10].
Take `O=C1NC(=O)C2C1C=CC(C(O)c1ccc(F)cc1)N2Nc1ccc(Cl)cc1Cl` (stereo not given): the z-score in experiment [1] is -2.35; in experiment [2], -0.275; in experiment [3] it was -3.57; in experiment [4] it was -2.88; in [5] it was -2.29; in experiment [6] it was -3.47. In addition, the z-score is -0.472 (inactive) in [7], -0.0645 in experiment [8], 0.174 in experiment [9] and -2.11 (inactive) in experiment [10].
Turning to `COC(=O)[C@@]1(Cc2ccc(F)cc2)[C@H]2c3cc(C(=O)N4CCCC4)n(CCSCCO)c3C[C@H]2CN1C(=O)c1ccccc1`, the z-score in [1] was -0.354; in [2] it was 0.75; in [3] it was 0.706; in [4], -1.58; in [5], -0.118; in experiment [6], 1.3. In addition, the z-score was -1.3 (inactive) in experiment [7], -0.00907 in experiment [8], -0.303 in experiment [9] and -0.294 (inactive) in experiment [10].
Turning to `COc1ccc([Si](C)(C)[C@H]2[C@H](CC(=O)N3CCC[C@H]3CO)O[C@@]3(C(=O)N(Cc4cccc(N5CCCCC5=O)c4)c4ccccc43)[C@@H]2C)cc1`, the z-score in experiment [1] was 0.239; in [2], 0.112; in [3], -0.134; in [4] it was -2.65; in experiment [5] it was -3.15; in [6], 2.8. The z-score is 0.0592 (inactive) in [7], -0.893 in experiment [8], 0.286 in experiment [9] and 0.423 (inactive) in experiment [10].
Consider `C=CC[C@]12N=C(c3ccc(OCCCO)cc3)O[C@H]1c1ccccc1N(CCC)C2=O`, for which the z-score in experiment [1] was -1.36; in experiment [2] it was 0.538; in experiment [3], -0.454; in [4], -2.03; in experiment [5], -3.07; in experiment [6], 0.788. For the same compound, the z-score is 1.85 (inactive) in experiment [7], -1.07 in experiment [8], -0.207 in experiment [9] and 0.266 (inactive) in experiment [10].
Take `O=C1O[C@@H](c2ccccc2)[C@@H](c2ccccc2)N2[C@@H](c3ccccc3OCCO)[C@]3(C(=O)Nc4ccc(C#CC5(O)CCCCCC5)cc43)[C@@H](C(=O)N3CCCCCCC3)[C@H]12`: the z-score is -1.66 in experiment [1]; 1.48 in experiment [2]; -0.0161 in experiment [3]; -0.651 in experiment [4]; -2.59 in experiment [5]; -1.4 in experiment [6]. The z-score in experiment [7] was 0.644 (inactive); in experiment [8], -0.96; in experiment [9] it was -1.33; in [10] it was -0.64 (inactive).
`Cc1ccc(N2C(=O)c3ccccc3[C@@H](C(=O)NCCN3CCOCC3)[C@@H]2c2ccc(CO)cc2)nc1`: the z-score in experiment [1] is -0.619; in experiment [2], 0.112; in [3], -0.45; in experiment [4], 0.128; in [5], 0.0765; in experiment [6] it was -0.274. Moreover, the z-score in experiment [7] is 0.111 (inactive); in experiment [8], -0.171; in [9], 0.235; in experiment [10], 0.444 (inactive).
Take `CO[C@H]1O[C@H](CO)[C@@H](OC(=O)Nc2cccc(F)c2)[C@H](OC(=O)Nc2ccc3c(c2)OCO3)[C@@H]1OC(=O)Nc1ccc2c(c1)OCO2`: the z-score was -1.33 in [1]; 0.726 in experiment [2]; -1.07 in experiment [3]; -1.49 in experiment [4]; -1.74 in [5]; -0.96 in experiment [6]. Further, the z-score was -0.672 (inactive) in [7], -0.571 in experiment [8], -0.964 in experiment [9] and -1.47 (inactive) in experiment [10].
As for `CC1C2C(CCCO)=CC(C3C(=O)N(C(N)=O)C(=O)C23)N1Cc1cccc(OC(F)(F)F)c1` (stereo not given), the z-score in experiment [1] is -0.846; in experiment [2] it was -0.528; in [3], 0.192; in [4], -0.486; in experiment [5], 0.244; in [6] it was -0.632. The z-score was -0.795 (inactive) in experiment [7], 0.787 in [8], -0.547 in [9] and -0.13 (inactive) in [10].
`O=C1O[C@H](c2ccccc2)[C@H](c2ccccc2)N2[C@H]1[C@@H](C(=O)N1CCN(c3ncccn3)CC1)[C@]1(C(=O)Nc3ccc(C#CC4(O)CCCCCC4)cc31)[C@H]2c1ccc(O)cc1`: the z-score was 1.84 in [1]; 0.783 in [2]; 1.58 in [3]; 0.0827 in experiment [4]; -0.153 in [5]; -0.553 in [6]. Besides, the z-score in experiment [7] was -0.166 (inactive); in experiment [8], -0.259; in experiment [9], 0.18; in experiment [10], 1.17 (inactive).
Take `CCCCC(=C=CC[C@H](O)c1ccccc1OCCO)CCO`: the z-score in [1] is -0.341; in experiment [2], -0.358; in experiment [3] it was 0.285; in experiment [4] it was -0.0455; in [5], -0.857; in [6], -0.95. Also, the z-score in experiment [7] is 0.101 (inactive); in experiment [8], -0.193; in experiment [9], -0.434; in experiment [10], 0.356 (inactive).
